In ChEMBL document CHEMBL3988442, “University of Dundee, Small-Polar-MMV Screening Library” (2021) one finds Percent Effect data, which are given here for 20 molecules.

For this assay, the system named is Trypanosoma cruzi. Put plainly: Trypanosoma cruzi phosphomannomutase and mannose-1-phosphate guanylyltransferase assay. The class given is functional. Set-up: scale not given: direction of the effect not stated beside the values. Conditions: 10 µM.
Consider `CNC(=O)C1CCN(C(=O)c2ccn(-c3ccc(F)cc3)n2)CC1`, for which the Percent Effect is -1.21%.

As to `COc1cccc([C@@H]2CN(C(=O)c3ccc(C)cc3O)C[C@H]2C(=O)O)c1`, the Percent Effect was found to be 4.59%. Regarding `O=C(Cc1cccc(F)c1)NCCNCc1ccco1`, the Percent Effect was -3.37%.

`Cc1ncsc1C(=O)NC1CCN(CC(=O)NCc2ccccc2)CC1`: the Percent Effect stood at 2.71%. As for `CCN1CC(C(=O)N(C)Cc2ccon2)CC1=O` (stereo not given), the Percent Effect is -2.44%. Next, `COCc1c(C(=O)O)nnn1Cc1cccc(C(F)(F)F)c1`: -4.13%. Regarding `O=C(NCC(O)c1cccc(F)c1)c1cccnc1O` (stereo not given), the Percent Effect is 9.52%. Next, `Cc1nc(CN2CCOC(Cn3cncn3)C2)nc2ccccc12` (stereo not given): 3.04%; `CCc1nnc2n1CCN(C(=O)CN(C)Cc1ccccc1)C2`: 5.88%; `CCn1nc(C)c(CNC(=O)c2cn(CCC3CCCCN3)nn2)c1C` (stereo not given): 1.27%.

For the molecule `CCS(=O)(=O)Nc1ccc(C(=O)NCCCN2CCCC2)cc1`, the Percent Effect is -3.8%. The same measure for `COc1cccc(CN(C)C(=O)CSc2ccc3c(c2)OCCO3)c1`: -0.876%; for `CC(C)c1cnc(CNc2c(F)cccc2-n2cccn2)o1`: 1.26%. For `O=S(=O)(Cc1ccccc1F)NCCCN1CCCCC1`, the Percent Effect stood at 1.66%. Take `CN(C)S(=O)(=O)N1CC[C@@H]2CN(Cc3cnn(C)c3)C[C@@H]2C1`: the Percent Effect was -4.63%. For `CN(C(=O)Cc1ccc2c(c1)OCCO2)C1CCCC1`, the Percent Effect was -3.8%.

With `C1CC(NCc2nc(C3CC3)no2)CN(Cc2noc(C3CC3)n2)C1` (stereo not given), the Percent Effect was -6.32%. Turning to `COCCN1C[C@@H]2CCCO[C@@H]2[C@H](NC(=O)c2cnccn2)C1`, the Percent Effect was -2.32%. For the molecule `Cc1nc2cc(C(=O)N3CCCC(n4cncn4)C3)ccc2n1C` (stereo not given), the Percent Effect is 9.75%. In the case of `Cc1ccc(CN2CC(C(=O)N3CCCC3)C3(CCOCC3)C2)s1` (stereo not given), the Percent Effect is -5.41%.
